# Screen size: about 5,500 compounds; about 2,000 (36%) were called active. Not shown: some 18% with an inconclusive outcome. This is one part of the list. A number with no mark means an inactive call. Cut-off read from the data, not from the text of the source: active = normalized growth mostly below about 0.91 (no sharp cut-off); inconclusive = no clear call, values can overlap the other calls; inactive = mostly above about 0.92.
# Assay: chemical genetic growth profiling, strain panel (AID 1159580);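 note: tested at 20 µM; growth read once vehicle control cultures reached saturation at 30 °C; 1 = growth at the plate median or of vehicle wells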
# Settings: growth OD
compound,measurement,setting,value
Cc1cc(O)cc(C)c1Cl,normalized growth,"S. cerevisiae deletion strains, locus YKL009W, strain mrt4, stronger effect = lower value",0.931
same,normalized growth,"S. cerevisiae deletion strains, locus YKL068W, stronger effect = lower value",1
same,normalized growth,"S. cerevisiae deletion strains, locus YKL085W, strain MDH1 (second series), stronger effect = lower value",0.971
same,normalized growth,"S. cerevisiae deletion strains, locus YKL085W, strain MDH1, stronger effect = lower value",0.971
same,normalized growth,"S. cerevisiae deletion strains, locus YKL160W, strain elf1, stronger effect = lower value",0.915
same,normalized growth,"S. cerevisiae deletion strains, locus YKL190W, strain CNB1, stronger effect = lower value",1
same,normalized growth,"S. cerevisiae deletion strains, locus YKR001C, strain vps1, stronger effect = lower value",0.846 (active)
same,normalized growth,"S. cerevisiae deletion strains, locus YKR026C, strain gcn3, stronger effect = lower value",0.952
same,normalized growth,"S. cerevisiae deletion strains, locus YKR091W, strain srl3, stronger effect = lower value",0.958
same,normalized growth,"S. cerevisiae deletion strains, locus YLL001W, strain dnm1, stronger effect = lower value",0.875 (active)
same,normalized growth,"S. cerevisiae deletion strains, locus YLL026W, stronger effect = lower value",0.915 (active)
same,normalized growth,"S. cerevisiae deletion strains, locus YLL041C, strain sdh2, stronger effect = lower value",0.957
same,normalized growth,"S. cerevisiae deletion strains, locus YLR027C, strain aat2, stronger effect = lower value",0.941
same,normalized growth,"S. cerevisiae deletion strains, locus YLR039C, strain RIC1, stronger effect = lower value",0.765
same,normalized growth,"S. cerevisiae deletion strains, locus YLR058C, strain SHM2, stronger effect = lower value",1
same,normalized growth,"S. cerevisiae deletion strains, locus YLR102C, strain apc9, stronger effect = lower value",1
same,normalized growth,"S. cerevisiae deletion strains, locus YLR113W, strain HOG1, stronger effect = lower value",0.944
same,normalized growth,"S. cerevisiae deletion strains, locus YLR221C, strain rsa3, stronger effect = lower value",0.856 (active)
same,normalized growth,"S. cerevisiae deletion strains, locus YLR258W, strain gsy2, stronger effect = lower value",0.924
same,normalized growth,"S. cerevisiae deletion strains, locus YLR262C, strain YPT6 (second series), stronger effect = lower value",0.403 (active)
same,normalized growth,"S. cerevisiae deletion strains, locus YLR262C, strain YPT6, stronger effect = lower value",0.736
same,normalized growth,"S. cerevisiae deletion strains, locus YLR268W, strain sec22, stronger effect = lower value",1.01
same,normalized growth,"S. cerevisiae deletion strains, locus YLR320W, strain mms22, stronger effect = lower value",0.815 (active)
same,normalized growth,"S. cerevisiae deletion strains, locus YLR330W, strain CHS5, stronger effect = lower value",0.994
same,normalized growth,"S. cerevisiae deletion strains, locus YLR342W, strain FKS1 (second series), stronger effect = lower value",0.982
same,normalized growth,"S. cerevisiae deletion strains, locus YLR342W, strain FKS1, stronger effect = lower value",0.935
same,normalized growth,"S. cerevisiae deletion strains, locus YLR357W, strain rsc2, stronger effect = lower value",1.1
same,normalized growth,"S. cerevisiae deletion strains, locus YLR370C, strain arc18, stronger effect = lower value",0.902 (active)
same,normalized growth,"S. cerevisiae deletion strains, locus YLR371W, strain rom2, stronger effect = lower value",0.997
same,normalized growth,"S. cerevisiae deletion strains, locus YLR384C, strain iki3, stronger effect = lower value",0.992
same,normalized growth,"S. cerevisiae deletion strains, locus YLR418C, strain cdc73, stronger effect = lower value",1
same,normalized growth,"S. cerevisiae deletion strains, locus YML016C, strain PPZ1, stronger effect = lower value",0.992
same,normalized growth,"S. cerevisiae deletion strains, locus YML032C, strain rad52, stronger effect = lower value",0.957
same,normalized growth,"S. cerevisiae deletion strains, locus YML120C, strain ndi1, stronger effect = lower value",0.917
same,normalized growth,"S. cerevisiae deletion strains, locus YML124C, strain tub3, stronger effect = lower value",0.996
same,normalized growth,"S. cerevisiae deletion strains, locus YMR058W, strain fet3, stronger effect = lower value",0.871 (active)
same,normalized growth,"S. cerevisiae deletion strains, locus YMR078C, strain ctf18, stronger effect = lower value",0.994
same,normalized growth,"S. cerevisiae deletion strains, locus YMR125W, strain sto1, stronger effect = lower value",1.04
same,normalized growth,"S. cerevisiae deletion strains, locus YMR129W, stronger effect = lower value",0.966
same,normalized growth,"S. cerevisiae deletion strains, locus YMR205C, strain PFK2, stronger effect = lower value",0.898
same,normalized growth,"S. cerevisiae deletion strains, locus YMR223W, strain ubp8, stronger effect = lower value",1.02
same,normalized growth,"S. cerevisiae deletion strains, locus YMR231W, strain pep5, stronger effect = lower value",0.754 (active)
same,normalized growth,"S. cerevisiae deletion strains, locus YMR307W, strain GAS1, stronger effect = lower value",0.904
same,normalized growth,"S. cerevisiae deletion strains, locus YNL067W, strain RPL9B, stronger effect = lower value",0.972
same,normalized growth,"S. cerevisiae deletion strains, locus YNL071W, strain lat1, stronger effect = lower value",0.821 (active)
same,normalized growth,"S. cerevisiae deletion strains, locus YNL153C, strain GIM3, stronger effect = lower value",1.02
same,normalized growth,"S. cerevisiae deletion strains, locus YNL183C, strain NPR1, stronger effect = lower value",0.88
same,normalized growth,"S. cerevisiae deletion strains, locus YNL209W, strain ssb2, stronger effect = lower value",0.929
same,normalized growth,"S. cerevisiae deletion strains, locus YNL233W, strain BNI4, stronger effect = lower value",0.992
same,normalized growth,"S. cerevisiae deletion strains, locus YNL248C, strain rpa49, stronger effect = lower value",0.835 (active)
same,normalized growth,"S. cerevisiae deletion strains, locus YNL250W, strain rad50, stronger effect = lower value",0.992
same,normalized growth,"S. cerevisiae deletion strains, locus YNL271C, strain bni1, stronger effect = lower value",1
same,normalized growth,"S. cerevisiae deletion strains, locus YNL298W, strain CLA4, stronger effect = lower value",0.913
same,normalized growth,"S. cerevisiae deletion strains, locus YNL307C, strain MCK1, stronger effect = lower value",0.995
same,normalized growth,"S. cerevisiae deletion strains, locus YNL322C, strain KRE1 (second series), stronger effect = lower value",0.961
same,normalized growth,"S. cerevisiae deletion strains, locus YNR049C, strain mso1, stronger effect = lower value",0.97
same,normalized growth,"S. cerevisiae deletion strains, locus YNR052C, strain pop2, stronger effect = lower value",1.01
same,normalized growth,"S. cerevisiae deletion strains, locus YOL006C, strain TOP1, stronger effect = lower value",0.979
same,normalized growth,"S. cerevisiae deletion strains, locus YOL012C, strain htz1",1.64
same,normalized growth,"S. cerevisiae deletion strains, locus YOL147C, strain pex11, stronger effect = lower value",0.997
same,normalized growth,"S. cerevisiae deletion strains, locus YOR001W, strain rrp6, stronger effect = lower value",0.892
same,normalized growth,"S. cerevisiae deletion strains, locus YOR061W, strain CKA2, stronger effect = lower value",0.993
same,normalized growth,"S. cerevisiae deletion strains, locus YOR069W, strain VPS5, stronger effect = lower value",1
same,normalized growth,"S. cerevisiae deletion strains, locus YOR070C, strain gyp1, stronger effect = lower value",0.906 (active)
same,normalized growth,"S. cerevisiae deletion strains, locus YOR080W, strain dia2, stronger effect = lower value",1.02
same,normalized growth,"S. cerevisiae deletion strains, locus YOR083W, strain WHI5, stronger effect = lower value",0.899
same,normalized growth,"S. cerevisiae deletion strains, locus YOR106W, strain vam3, stronger effect = lower value",0.817 (active)
same,normalized growth,"S. cerevisiae deletion strains, locus YOR136W, strain idh2, stronger effect = lower value",0.998
same,normalized growth,"S. cerevisiae deletion strains, locus YOR144C, strain elg1, stronger effect = lower value",1
same,normalized growth,"S. cerevisiae deletion strains, locus YOR184W, strain ser1, stronger effect = lower value",0.958
same,normalized growth,"S. cerevisiae deletion strains, locus YOR231W, strain MKK1, stronger effect = lower value",0.946
same,normalized growth,"S. cerevisiae deletion strains, locus YOR265W, strain rbl2, stronger effect = lower value",0.945
same,normalized growth,"S. cerevisiae deletion strains, locus YOR270C, strain vph1, stronger effect = lower value",0.674 (active)
same,normalized growth,"S. cerevisiae deletion strains, locus YOR290C, strain snf2, stronger effect = lower value",0.908
same,normalized growth,"S. cerevisiae deletion strains, locus YOR316C, strain cot1, stronger effect = lower value",0.993
same,normalized growth,"S. cerevisiae deletion strains, locus YPL051W, strain arl3, stronger effect = lower value",0.715 (active)
same,normalized growth,"S. cerevisiae deletion strains, locus YPL055C, strain LGE1, stronger effect = lower value",0.947
same,normalized growth,"S. cerevisiae deletion strains, locus YPL078C, strain atp4, stronger effect = lower value",0.838 (active)
same,normalized growth,"S. cerevisiae deletion strains, locus YPL106C, strain sse1, stronger effect = lower value",1.1
same,normalized growth,"S. cerevisiae deletion strains, locus YPL240C, strain hsp82, stronger effect = lower value",0.951
same,normalized growth,"S. cerevisiae deletion strains, locus YPL241C, strain CIN2, stronger effect = lower value",0.999
same,normalized growth,"S. cerevisiae deletion strains, locus YPL256C, strain CLN2, stronger effect = lower value",0.92
same,normalized growth,"S. cerevisiae deletion strains, locus YPR119W, strain clb2, stronger effect = lower value",0.997
same,normalized growth,"S. cerevisiae deletion strains, locus YPR141C, strain kar3, stronger effect = lower value",0.999
same,normalized growth,"S. cerevisiae deletion strains, locus YPR163C, strain tif3, stronger effect = lower value",1.01
same,normalized growth,"S. cerevisiae deletion strains, locus YPR167C, strain met16, stronger effect = lower value",0.99
same,normalized growth,"S. cerevisiae deletion strains, strain wtn01, stronger effect = lower value",0.96
same,normalized growth,"S. cerevisiae strains, strain wild type, stronger effect = lower value",0.998

# Reference: PubChem BioAssay AID1159580 (chemical genetic matrix, 2015)
